{"source": "ChEMBL document CHEMBL3988442", "about": "“University of Dundee, Small-Polar-MMV Screening Library” (2021)", "test_system": "Trypanosoma brucei", "assay": "Trypanosoma brucei 72 hour study", "format": "functional, organism-based", "parameters": "scale not given: in the data most compounds retested in dose-response had high values", "note": "Among all 66,000 compounds or so, about 960 (1.5%) showed an effect of 50% or more. The entries come from a sample that favours strong results as a whole.", "data": [{"smiles": "CC(C)CCN1C[C@H]2C[C@H](C(=O)NCc3ccccc3)[C@@H](C1)O2.O=C(O)C(F)(F)F", "values": [{"measurement": "Percent Effect", "setting": "30 µM, 30.03 µM", "value": 29.18, "unit": "%"}]}, {"smiles": "C=Cc1ccc(CN2CCCC3(CNC(=O)c4ccccc4O3)C2)cc1", "note": "(stereo unspecified)", "values": [{"measurement": "Percent Effect", "setting": "30.3 µM, […]", "value": 79.56, "unit": "%"}]}, {"smiles": "Cc1nc(C2(O)CCCNCC2)sc1CCOc1ccccc1F.Cl", "note": "(stereo unspecified)", "values": [{"measurement": "Percent Effect", "setting": "30.3 µM, […]", "value": 74.4, "unit": "%"}]}, {"smiles": "CCC(CN1CCCC1)n1cncc1-c1cnn(-c2ccccc2)c1.Cl", "note": "(stereo unspecified)", "values": [{"measurement": "Percent Effect", "setting": "30.3 µM, […]", "value": -6.567, "unit": "%"}]}, {"smiles": "O=C(c1ccc(=O)[nH]c1)N1CCC(Oc2cccc(C(F)(F)F)c2)CC1", "values": [{"measurement": "Percent Effect", "setting": "30.3 µM, […]", "value": 9.238, "unit": "%"}]}, {"smiles": "COc1ccc(C)cc1S(=O)(=O)NCC(c1cccn1C)N(C)C", "note": "(stereo unspecified)", "values": [{"measurement": "Percent Effect", "setting": "30 µM, 30.03 µM", "value": -85.17, "unit": "%"}]}, {"smiles": "CO[C@@H]1CCN(c2nnc(C)s2)C[C@@H]1Cc1ccccc1.O=C(O)C(F)(F)F", "values": [{"measurement": "Percent Effect", "setting": "30.3 µM, […]", "value": -5.303, "unit": "%"}]}, {"smiles": "CC(C)c1n[nH]c(C2CN(C(=O)Cn3ccccc3=O)CCO2)n1", "note": "(stereo unspecified)", "values": [{"measurement": "Percent Effect", "setting": "30.3 µM, […]", "value": 9.582, "unit": "%"}]}, {"smiles": "O=c1c(CN2CC3CCCN3C[C@@H]2CCO)coc2ccc(Cl)cc12", "note": "(stereo partly specified)", "values": [{"measurement": "Percent Effect", "setting": "30.3 µM, […]", "value": -20.01, "unit": "%"}]}, {"smiles": "CCCN1CCN(C(=O)c2cnn(-c3ccccc3F)c2)CC1", "values": [{"measurement": "Percent Effect", "setting": "30 µM, 30.03 µM", "value": 55.35, "unit": "%"}]}, {"smiles": "CCn1ncc(-c2cc(C(F)(F)F)nc(N3CCC(N)CC3)n2)c1C", "values": [{"measurement": "Percent Effect", "setting": "30.3 µM, […]", "value": 100.2, "unit": "%"}]}, {"smiles": "CCCN(CCC)c1ncc(S(=O)(=O)c2cccc(C)c2)c(N)n1", "values": [{"measurement": "Percent Effect", "setting": "30.3 µM, […]", "value": 1.054, "unit": "%"}]}, {"smiles": "Cc1cnc(N2CCC3(CCN(CC4CCCC4)C3=O)CC2)nc1.O=C(O)C(F)(F)F", "values": [{"measurement": "Percent Effect", "setting": "30.3 µM, […]", "value": -22.16, "unit": "%"}]}, {"smiles": "CSc1ccc(-c2nc(CN3CCC(NC(C)=O)CC3)c(C)o2)cc1", "values": [{"measurement": "Percent Effect", "setting": "30 µM, 30.03 µM", "value": 23.08, "unit": "%"}]}, {"smiles": "Cc1nnc(NC(=O)c2cc(S(=O)(=O)N3CCSCC3)c[nH]2)s1", "values": [{"measurement": "Percent Effect", "setting": "30 µM, 30.03 µM", "value": 37.66, "unit": "%"}]}, {"smiles": "COCCN1CCC2(CCCN(Cc3ccoc3)C2)C1=O.O=C(O)C(F)(F)F", "note": "(stereo unspecified)", "values": [{"measurement": "Percent Effect", "setting": "30.3 µM, […]", "value": -22.78, "unit": "%"}]}, {"smiles": "Fc1ccc(-c2nccnc2C2CCCNC2)cc1", "note": "(stereo unspecified)", "values": [{"measurement": "Percent Effect", "setting": "30.3 µM, […]", "value": -3.462, "unit": "%"}]}, {"smiles": "Cc1nc(C)c(COc2ccc(S(=O)(=O)N(C)C)cc2)s1", "values": [{"measurement": "Percent Effect", "setting": "30 µM, 30.03 µM", "value": -44.61, "unit": "%"}]}, {"smiles": "COc1ccc(C)cc1CN(Cc1ncc(C)o1)C1CCN(C)C1", "note": "(stereo unspecified)", "values": [{"measurement": "Percent Effect", "setting": "30 µM, 30.03 µM", "value": -50.91, "unit": "%"}]}, {"smiles": "Cc1cccc(CN2C(=O)CCC23CCN(C(=O)NC(C)C)CC3)n1.O=C(O)C(F)(F)F", "values": [{"measurement": "Percent Effect", "setting": "30.3 µM, […]", "value": -47.32, "unit": "%"}]}, {"smiles": "CS(=O)(=O)N1CCO[C@@H]2CN(C(=O)N3CCOCC3)CC[C@@H]2C1", "values": [{"measurement": "Percent Effect", "setting": "30.3 µM, […]", "value": -93.06, "unit": "%"}]}, {"smiles": "Cc1nn(-c2ccccc2)c(C)c1CC(=O)NC1CC(=O)N(C)C1", "note": "(stereo unspecified)", "values": [{"measurement": "Percent Effect", "setting": "30 µM, 30.03 µM", "value": -14.36, "unit": "%"}]}, {"smiles": "FC1(F)CCN(Cc2ccncc2)CC12CCN(c1cnccn1)C2.O=C(O)C(F)(F)F.O=C(O)C(F)(F)F.O=C(O)C(F)(F)F", "note": "(stereo unspecified)", "values": [{"measurement": "Percent Effect", "setting": "30.3 µM, […]", "value": 6.608, "unit": "%"}]}, {"smiles": "CS(=O)(=O)N1CCO[C@H]2[C@@H](Oc3ncccc3F)CC[C@@H]21.O=C(O)C(F)(F)F", "values": [{"measurement": "Percent Effect", "setting": "30.3 µM, […]", "value": 12.73, "unit": "%"}]}, {"smiles": "O=C(O)C(F)(F)F.O=C(O)C(F)(F)F.O=C1NC2(CCN(Cc3ccc(F)cc3)CC2)CC1c1ccncc1", "note": "(stereo unspecified)", "values": [{"measurement": "Percent Effect", "setting": "30 µM, 30.03 µM", "value": 28.32, "unit": "%"}]}, {"smiles": "CNCC(=O)Nc1ccc(-c2cnc(NCCS(C)(=O)=O)nc2)cc1", "values": [{"measurement": "Percent Effect", "setting": "30.3 µM, […]", "value": -12.7, "unit": "%"}]}, {"smiles": "CCC(C)NC(=O)c1nnn(-c2cccc3c2CCN(C)C3)c1C", "note": "(stereo unspecified)", "values": [{"measurement": "Percent Effect", "setting": "30 µM, 30.03 µM", "value": 31.65, "unit": "%"}]}, {"smiles": "c1coc(-c2nc3c(c(NCc4n[nH]c5c4CCC5)n2)CCNCC3)c1", "values": [{"measurement": "Percent Effect", "setting": "30 µM, 30.03 µM", "value": -54.29, "unit": "%"}]}, {"smiles": "CCNC(=O)NC[C@H]1COCc2nc3cc(C)ccc3n21", "values": [{"measurement": "Percent Effect", "setting": "30.3 µM, […]", "value": 32.27, "unit": "%"}]}, {"smiles": "Cc1cc(N2CCN(C(=O)[C@@H]3C[C@@H]4C=C[C@H]3C4)CC2)nc2ccccc12", "values": [{"measurement": "Percent Effect", "setting": "30.3 µM, […]", "value": 18.47, "unit": "%"}]}, {"smiles": "O=C(C1CCC1)N1CCC2(CCCN2CC2CC2)CC1.O=C(O)C(F)(F)F", "values": [{"measurement": "Percent Effect", "setting": "30.3 µM, […]", "value": -53.73, "unit": "%"}]}, {"smiles": "CN(C)[C@@H]1CCN(C(=O)NC2CCCC2)[C@H]1Cc1cnn(C)c1.O=C(O)C(F)(F)F", "values": [{"measurement": "Percent Effect", "setting": "30 µM, 30.03 µM", "value": -1.718, "unit": "%"}]}, {"smiles": "O=C(O)C(F)(F)F.O=C(O)C(F)(F)F.c1cncc(CN2CCn3c(Cn4cncn4)cnc3C2)c1", "values": [{"measurement": "Percent Effect", "setting": "30.3 µM, […]", "value": -106.7, "unit": "%"}]}, {"smiles": "O=C(NCC1CCCO1)N1CCN(Cc2ccc3c(c2)CCO3)CC1", "note": "(stereo unspecified)", "values": [{"measurement": "Percent Effect", "setting": "30.3 µM, […]", "value": 17.02, "unit": "%"}]}, {"smiles": "Cc1ccc(OCc2nnc(SCC3CCCN(C)C3)o2)cc1", "note": "(stereo unspecified)", "values": [{"measurement": "Percent Effect", "setting": "30.3 µM, […]", "value": -4.572, "unit": "%"}]}, {"smiles": "COc1c(C)cnc(CN(C)C2CCOC3(CCOCC3)C2)c1C", "note": "(stereo unspecified)", "values": [{"measurement": "Percent Effect", "setting": "30 µM, 30.03 µM", "value": -25.65, "unit": "%"}]}, {"smiles": "Cc1ccc(C)c(-n2cc(CN3CCOCC3)c(-c3ccccc3)n2)c1", "values": [{"measurement": "Percent Effect", "setting": "30.3 µM, […]", "value": 5.174, "unit": "%"}]}, {"smiles": "Cn1cc(CN2CCCC(CCc3ccccc3C(F)(F)F)C2)cn1", "note": "(stereo unspecified)", "values": [{"measurement": "Percent Effect", "setting": "30 µM, 30.03 µM", "value": -18.52, "unit": "%"}]}, {"smiles": "CS(=O)(=O)NCC1CCCN(C(=O)c2ccc(F)c(F)c2)C1", "note": "(stereo unspecified)", "values": [{"measurement": "Percent Effect", "setting": "30.3 µM, […]", "value": -25.29, "unit": "%"}]}, {"smiles": "CC(C)c1nnc2n1CC(CNC/C=C/c1ccccc1)CC2", "note": "(stereo unspecified)", "values": [{"measurement": "Percent Effect", "setting": "30 µM, 30.03 µM", "value": 7.913, "unit": "%"}]}, {"smiles": "CC(C)CCNC(=O)c1csc(NC2CC2)n1", "values": [{"measurement": "Percent Effect", "setting": "30 µM, 30.03 µM", "value": 55.59, "unit": "%"}]}, {"smiles": "CCc1ccc(C2NCCc3cc4c(cc32)OCCO4)cc1", "note": "(stereo unspecified)", "values": [{"measurement": "Percent Effect", "setting": "30.3 µM, […]", "value": 67.24, "unit": "%"}]}, {"smiles": "COCCNC(=O)c1cc2c(s1)CCN2C(=O)c1ccccc1", "values": [{"measurement": "Percent Effect", "setting": "30 µM, 30.03 µM", "value": 61.44, "unit": "%"}]}, {"smiles": "Cc1c(C)n(-c2ccccn2)c2nc3c(c(N)c12)CCCC3", "values": [{"measurement": "Percent Effect", "setting": "30 µM, 30.03 µM", "value": 65.81, "unit": "%"}]}, {"smiles": "CC1(C)CC(N(Cc2ccccc2)Cc2c[nH]cn2)CC(C)(C)N1.O=C(O)CC(O)(CC(=O)O)C(=O)O", "values": [{"measurement": "Percent Effect", "setting": "30.3 µM, […]", "value": 9.903, "unit": "%"}]}, {"smiles": "O=C(C1CCCC1)N1C[C@@H]2CCN(c3cnccn3)C[C@@H]2C1.O=C(O)C(F)(F)F", "values": [{"measurement": "Percent Effect", "setting": "30.3 µM, […]", "value": -13.6, "unit": "%"}]}, {"smiles": "OC1(c2ccccc2F)CCN(Cc2ccccc2N2CCCC2)CC1", "values": [{"measurement": "Percent Effect", "setting": "30.3 µM, […]", "value": 56.26, "unit": "%"}]}, {"smiles": "CNCc1ccc([C@@H]2CN(C(C)=O)C[C@H]2C(N)=O)cc1.Cl", "values": [{"measurement": "Percent Effect", "setting": "30.3 µM, […]", "value": -4.211, "unit": "%"}]}, {"smiles": "CC(C)C1CN(c2cccc(C#N)n2)CCCN1Cc1ccc(F)cc1", "note": "(stereo unspecified)", "values": [{"measurement": "Percent Effect", "setting": "30.3 µM, […]", "value": 99.78, "unit": "%"}]}, {"smiles": "CC1(C)CC(N(Cc2ccncc2)Cc2cccnc2)CC(C)(C)N1.O=C(O)CC(O)(CC(=O)O)C(=O)O", "values": [{"measurement": "Percent Effect", "setting": "30.3 µM, […]", "value": 3.133, "unit": "%"}]}, {"smiles": "O=C(O)CC(O)(CC(=O)O)C(=O)O.OCCN(Cc1ccncc1)CC1(c2ccc(Cl)cc2)CCCC1", "values": [{"measurement": "Percent Effect", "setting": "30.3 µM, […]", "value": 12.41, "unit": "%"}]}, {"smiles": "CNC(=O)N1CCC2(CC1)c1ncc(C)n1CCN2C.O=C(O)C(F)(F)F.O=C(O)C(F)(F)F", "values": [{"measurement": "Percent Effect", "setting": "30.3 µM, […]", "value": 11.26, "unit": "%"}]}, {"smiles": "CCn1cc(-c2cc(-c3cc(CC(=O)O)cs3)nc(N)c2C#N)c(C)n1", "values": [{"measurement": "Percent Effect", "setting": "30 µM, 30.03 µM", "value": -31.42, "unit": "%"}]}, {"smiles": "O=C(CO)N1CCC(CCc2ccnc(Nc3cnccn3)c2)CC1", "values": [{"measurement": "Percent Effect", "setting": "30.3 µM, […]", "value": 12.44, "unit": "%"}]}, {"smiles": "CCOC(=O)C1(CCOC)CCCN(Cc2nccn2CC)C1", "note": "(stereo unspecified)", "values": [{"measurement": "Percent Effect", "setting": "30.3 µM, […]", "value": -20.23, "unit": "%"}]}, {"smiles": "CCN1C(=O)CC[C@]12CC[C@@H](NC(=O)c1ccncc1F)CC2.O=C(O)C(F)(F)F", "values": [{"measurement": "Percent Effect", "setting": "30.3 µM, […]", "value": 5.821, "unit": "%"}]}]}
